Data published in PubChem BioAssay AID1159580 (chemical genetic matrix, 2015).
Several values for one entry are separate records, joined by “and”; a condition that tells them apart may be missing. Equal values may be shown once. Out of some 5,500 compounds screened, about 2,000 (36%) were called active. Roughly 18% stayed inconclusive and do not appear here. No stated cut-off is given here; in the data, active means normalized growth mostly below about 0.91 (no sharp cut-off); inconclusive means no clear call, values can overlap the other calls; inactive means mostly above about 0.92. Some of the results follow.

Experiment: chemical genetic growth profiling, strain panel (AID 1159580);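 further: tested at 20 µM; growth read once vehicle control cultures reached saturation at 30 °C; 1 = growth at the plate median or of vehicle wells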
Conditions: S. cerevisiae deletion strains, growth OD

Compound: CC1=CCc2c(cc3oc(C)cc(=O)c3c2O)OC1
- normalized growth (locus YAL013W, strain DEP1, stronger effect = lower value): 0.886 (active)
- normalized growth (locus YAL021C, strain ccr4, stronger effect = lower value): 0.991 (inactive)
- normalized growth (locus YAL026C, strain drs2, stronger effect = lower value): 0.964 (inactive)
- normalized growth (locus YAL030W, strain snc1, stronger effect = lower value): 0.972 (inactive)
- normalized growth (locus YBL061C, strain skt5, stronger effect = lower value): 0.971 (inactive)
- normalized growth (locus YBR009C, strain hhf1, stronger effect = lower value): 0.954 (inactive)
- normalized growth (locus YBR021W, strain FUR4, stronger effect = lower value): 0.856 (inactive)
- normalized growth (locus YBR023C, strain chs3, stronger effect = lower value): 0.977 (inactive)
- normalized growth (locus YBR171W, strain sec66, stronger effect = lower value): 0.94 (inactive)
- normalized growth (locus YBR229C, strain ROT2, stronger effect = lower value): 0.98 (inactive)
- normalized growth (locus YBR231C, strain swc5, stronger effect = lower value): 0.966 (inactive)
- normalized growth (locus YBR279W, strain paf1, stronger effect = lower value): 0.982 (inactive)
- normalized growth (locus YCL011C, strain gbp2, stronger effect = lower value): 0.929 (inactive)
- normalized growth (locus YCL016C, strain dcc1, stronger effect = lower value): 0.982 (inactive)
- normalized growth (locus YCL029C, strain bik1, stronger effect = lower value): 0.951 (inactive)
- normalized growth (locus YCL061C, strain MRC1, stronger effect = lower value): 0.954 (inactive)
- normalized growth (locus YCL069W, strain vba3, stronger effect = lower value): 0.954 (inactive)
- normalized growth (locus YCR088W, strain abp1, stronger effect = lower value): 0.961 (inactive)
- normalized growth (locus YDL005C, strain med2, stronger effect = lower value): 1 (inactive)
- normalized growth (locus YDL035C, strain GPR1, stronger effect = lower value): 0.863 (inactive)
- normalized growth (locus YDL040C, strain nat1, stronger effect = lower value): 0.984 (inactive)
- normalized growth (locus YDL074C, strain BRE1, stronger effect = lower value): 0.703 (active)
- normalized growth (locus YDL101C, strain DUN1, stronger effect = lower value): 0.943 (inactive)
- normalized growth (locus YDL134C, strain PPH21, stronger effect = lower value): 0.907 (inactive)
- normalized growth (locus YDL185W, strain tfp1, stronger effect = lower value): 0.962 (inactive)
- normalized growth (locus YDL192W, strain arf1, stronger effect = lower value): 0.901 (active)
- normalized growth (locus YDR001C, strain nth1, stronger effect = lower value): 0.949 (inactive)
- normalized growth (locus YDR069C, strain doa4, stronger effect = lower value): 0.988 (inactive)
- normalized growth (locus YDR101C, strain arx1, stronger effect = lower value): 0.887 (active)
- normalized growth (locus YDR137W, strain rgp1, stronger effect = lower value): 0.913 (inactive)
- normalized growth (locus YDR150W, strain NUM1, stronger effect = lower value): 0.96 (inactive)
- normalized growth (locus YDR159W, strain sac3, stronger effect = lower value): 1.02 (inactive)
- normalized growth (locus YDR162C, strain NBP2, stronger effect = lower value): 0.738 (active)
- normalized growth (locus YDR195W, strain ref2): 1.2 [resistant] (active)
- normalized growth (locus YDR297W, strain sur2, stronger effect = lower value): 0.968 (inactive)
- normalized growth (locus YDR318W, strain mcm21, stronger effect = lower value): 0.885 (active)
- normalized growth (locus YDR334W, strain swr1, stronger effect = lower value): 0.965 (inactive)
- normalized growth (locus YDR335W, strain msn5, stronger effect = lower value): 0.987 (inactive)
- normalized growth (locus YDR388W, stronger effect = lower value): 0.957 (inactive)
- normalized growth (locus YDR392W, strain spt3, stronger effect = lower value): 0.893 (inactive)
- normalized growth (locus YDR502C, strain sam2, stronger effect = lower value): 0.86 (active)
- normalized growth (locus YEL003W, strain gim4, stronger effect = lower value): 0.929 (inactive)
- normalized growth (locus YEL037C, strain rad23, stronger effect = lower value): 0.96 (inactive)
- normalized growth (locus YEL061C, strain CIN8 (second series), stronger effect = lower value): 0.966 (inactive)
- normalized growth (locus YEL061C, strain CIN8, stronger effect = lower value): 0.952 (inactive)
- normalized growth (locus YER015W, strain faa2, stronger effect = lower value): 0.975 (inactive)
- normalized growth (locus YER016W, strain bim1, stronger effect = lower value): 0.985 (inactive)
- normalized growth (locus YER110C, stronger effect = lower value): 0.933 (inactive)
- normalized growth (locus YER111C, strain swi4, stronger effect = lower value): 0.967 (inactive)
- normalized growth (locus YER155C, strain BEM2 (second series), stronger effect = lower value): 0.867 (inactive)
- normalized growth (locus YER155C, strain BEM2, stronger effect = lower value): 0.96 (inactive)
- normalized growth (locus YER167W, strain BCK2, stronger effect = lower value): 0.924 (inactive)
- normalized growth (locus YFR010W, strain ubp6, stronger effect = lower value): 0.953 (inactive)
- normalized growth (locus YGL078C, strain dbp3, stronger effect = lower value): 0.944 (inactive)
- normalized growth (locus YGL086W, strain mad1, stronger effect = lower value): 0.934 (inactive)
- normalized growth (locus YGL167C, strain pmr1, stronger effect = lower value): 0.979 (inactive)
- normalized growth (locus YGL173C, strain kem1, stronger effect = lower value): 0.959 (inactive)
- normalized growth (locus YGL227W, strain vid30, stronger effect = lower value): 0.964 (inactive)
- normalized growth (locus YGL240W, strain doc1, stronger effect = lower value): 0.951 (inactive)
- normalized growth (locus YGL248W, strain PDE1, stronger effect = lower value): 0.901 (inactive)
- normalized growth (locus YGL253W, strain hxk2, stronger effect = lower value): 0.987 (inactive)
- normalized growth (locus YGR078C, strain PAC10, stronger effect = lower value): 0.785 (active)
- normalized growth (locus YGR135W, strain pre9, stronger effect = lower value): 0.802 (active)
- normalized growth (locus YGR229C, strain SMI1, stronger effect = lower value): 0.679 (active)
- normalized growth (locus YGR252W, strain gcn5, stronger effect = lower value): 0.741 (active)
- normalized growth (locus YHR013C, strain ard1, stronger effect = lower value): 0.924 (inactive)
- normalized growth (locus YHR027C, strain rpn1, stronger effect = lower value): 0.984 (inactive)
- normalized growth (locus YHR030C, strain SLT2, stronger effect = lower value): 0.892 (active) and 0.959 (inactive)
- normalized growth (locus YHR079C, strain IRE1 (second series), stronger effect = lower value): 0.91 (active)
- normalized growth (locus YHR079C, strain IRE1, stronger effect = lower value): 0.96 (inactive)
- normalized growth (locus YHR094C, strain hxt1, stronger effect = lower value): 0.972 (inactive)
- normalized growth (locus YHR129C, strain ARP1, stronger effect = lower value): 0.925 (inactive)
- normalized growth (locus YHR142W, strain chs7, stronger effect = lower value): 0.888 (inactive)
- normalized growth (locus YHR200W, strain rpn10, stronger effect = lower value): 0.921 (inactive)
- normalized growth (locus YIL066C, strain RNR3, stronger effect = lower value): 0.858 (active)
- normalized growth (locus YIL073C, strain SPO22, stronger effect = lower value): 0.909 (inactive)
- normalized growth (locus YIL125W, strain kgd1, stronger effect = lower value): 0.964 (inactive)
- normalized growth (locus YIR030C, strain dcg1, stronger effect = lower value): 0.969 (inactive)
- normalized growth (locus YJL092W, strain hpr5, stronger effect = lower value): 0.956 (inactive)
- normalized growth (locus YJL095W, strain BCK1 (second series), stronger effect = lower value): 0.98 (inactive)
- normalized growth (locus YJL095W, strain BCK1, stronger effect = lower value): 0.756 (active) and 0.945 (inactive)
- normalized growth (locus YJL115W, strain asf1, stronger effect = lower value): 0.973 (inactive)
- normalized growth (locus YJL129C, strain trk1, stronger effect = lower value): 0.912 (inactive)
- normalized growth (locus YJL134W, strain LCB3, stronger effect = lower value): 0.978 (inactive)
- normalized growth (locus YJL154C, strain vps35, stronger effect = lower value): 0.956 (inactive)
- normalized growth (locus YJL164C, strain tpk1, stronger effect = lower value): 0.952 (inactive)
- normalized growth (locus YJL166W, strain qcr8, stronger effect = lower value): 0.983 (inactive)
- normalized growth (locus YJL168C, strain set2, stronger effect = lower value): 0.968 (inactive)
- normalized growth (locus YJL187C, strain SWE1 (second series), stronger effect = lower value): 0.867 (active)
- normalized growth (locus YJR043C, strain POL32, stronger effect = lower value): 0.792 (active)
- normalized growth (locus YJR066W, strain TOR1, stronger effect = lower value): 0.915 (inactive)
